Among the data in PubChem BioAssay (NCI) are growth inhibition values, retold here.

This is part of a sample that, as a whole, favours compounds with a hit. Of some 79,000 tested, about 15% had one in any assay. A number with no mark means an inactive call. Calls of active or inactive are those of the source. No stated cut-off is given here; in the data, active means growth inhibition above about 70%; inactive means the rest.

The assay in a line: NCI Yeast Anticancer Drug Screen. Data for the mlh1 rad18 strain (AID 175). Particulars: S. cerevisiae mlh1 rad18 strain growth inhibition; at 5.0 µM (retest, dose inferred, filed as 0.5); stronger effect = higher value. The gist of the method:
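Compound-treated yeast growth, normalised to vehicle controls. Strain bears defined DNA repair mutations.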
In the case of `O=[N+]([O-])c1cc[n+]([O-])c2ccccc12`, the growth inhibition was 99% (active).

Consider `COc1c[c]([Hg][O]C(C)=O)c(OC)c(NC(=O)CC(C)=O)[c]1[Hg][O]C(C)=O`, for which the growth inhibition was 95% (active).

For the molecule `CN(C)c1ccc(C2N(Cc3ccc(N(CCCl)CCCl)cc3)CCCN2Cc2ccc(N(CCCl)CCCl)cc2)cc1`, the growth inhibition was -1%. Regarding `CC(=O)c1ccc(-[n+]2c(C)cc(-c3ccccc3)cc2C)cc1`, the growth inhibition is -5%. In the case of `[O]=[Sb]([OH])([OH])[c]1ccc(NC2OC(CO)C(O)C(O)C2O)cc1` (stereo not given) it was 1%; in that of `CCC1CN1P(=O)(Oc1ccccc1)N1CC1CC` (stereo not given), -2%. Regarding `CCN(CC)CC(=O)c1cc2ccccc2c2ccccc12`, the growth inhibition was 36%. In the case of `O=C1CCCC1Cl` (stereo not given), the growth inhibition was -3%. Take `N#C[S-].[La+3].c1ccc(-c2ccccn2)nc1.c1ccc(-c2ccccn2)nc1.c1ccc(-c2ccccn2)nc1`: the growth inhibition is 56%.

`O=c1s[se]c2ccccc12`: the growth inhibition was 25%. With `O=C(CCl)Nc1ccc(Cl)cc1`, the growth inhibition was 1%. With `O=C1N[C@H]2[C@H](O)[C@H](O)[C@@H](O)[C@H](O)[C@@H]2c2cc3c(c(O)c21)OCO3`, the growth inhibition was 26%. As to `O=C(Nc1n[c]([Hg][Cl])[c]([Hg][Cl])s1)OCc1ccccc1`, the growth inhibition is 99% (active). Regarding `CC[C@@]1(O)C[C@H](OC2CC(N(C)C)C(O)C(C)O2)c2c(cc3c(c2O)C(=O)c2c(O)ccc(O)c2C3=O)[C@H]1C(=O)OC` (stereo not given in full), the growth inhibition was 94% (active). On to `CCCCCc1cc(O)c(CCCC)c(O)c1`, for which the growth inhibition is -92%. Next, `NC(=O)/C=C/c1ccc([As]=O)cc1` (stereo not given): 5%; `O=[N+]([O-])c1cccc(SC(Cl)(Cl)Cl)c1`: 45%. In the case of `COc1cc(/C=C(/C)[N+](=O)[O-])ccc1O` it was 59%; in that of `CCC[CH2][Sn]1([CH2]CCC)[O]CC(CN2CCOCC2)[O]1` (stereo not given), 45%. On to `O=C1CN2CCCCC2CN1` (stereo not given), for which the growth inhibition was -137%. In the case of `CCC[CH2][Sn]([CH2]CCC)([O]C(=O)CCC(C)=O)[O]C(=O)CCC(C)=O`, the growth inhibition was 81% (active). As to `C[CH2][Sn]([F])([CH2]C)[CH2]C`, the growth inhibition was 5%. Consider `CN(C)CCBr`, for which the growth inhibition is 49%. As to `O=[N+]([O-])c1ccc2c3c(cccc13)CC2`, the growth inhibition was 25%. Turning to `CC1=CC2CC(C)=C(CC[C@]3(C)CC[C@H]([C@@H](C)C(=O)O)OO3)C(C)(C)C2CC1` (stereo not given in full), the growth inhibition is 60%. For the molecule `ClC(CN1CCCCC1)C(Cl)c1ccccc1` (stereo not given), the growth inhibition was 16%. For `CCOC(=O)c1ccc(N=Cc2ccc(N(CCCl)CCCl)cc2C)cc1`, the growth inhibition is 25%. For `CN=C(N)N/N=C(\C)c1ccc2sc3ccc(/C(C)=N/NC(N)=NC)cc3c2c1`, the growth inhibition is 14%. As for `c1cc2n[pH]nc2cn1` (stereo not given), the growth inhibition was 6%. For the molecule `O=[N+]([O-])c1ccc(Br)c([N+](=O)[O-])c1`, the growth inhibition was 17%. As to `O=C(CBr)NC1CCCCC1`, the growth inhibition is -2%. `CC(C)C12C=C3CCC4C(C)(C(=O)O)CCCC4(C)C3(CC1)OO2` (stereo not given): the growth inhibition is 1%. On to `IC(I)=C(I)I`, for which the growth inhibition was 99% (active). In the case of `Clc1ccc2c(c1)C(c1ccccc1Cl)=NCC(SCCN1CCOCC1)=N2`, the growth inhibition was 52%. As for `CCOP(=O)(OCC)/C(C#N)=C/c1ccc(Br)cc1`, the growth inhibition is -19%.

On to `Cc1ccc(C(=O)C2C(c3ccccc3)N2C2CCCCC2)cc1` (stereo not given), for which the growth inhibition was 2%. With `CN(C)c1ncnc2c1ncn2C1OC(CO)C2NP(=O)(N(CCCl)CCCl)OC21` (stereo not given), the growth inhibition is -17%. Next, `Nc1nc(N)c(-c2ccc(Cl)c(Cl)c2)c(CCc2ccc(CNC(=O)c3cccc(S(=O)(=O)F)c3)cc2)n1`: 30%. In the case of `C[CH2][Pb]([CH2]C)([CH2]C)[O]C(=O)COc1ccc(Cl)cc1Cl`, the growth inhibition is 29%. With `O=C(OCC(CCl)OC(=O)C(Cl)(Cl)Cl)C(Cl)(Cl)Cl` (stereo not given), the growth inhibition was -30%.
